The panel holds about 83,000 compounds, 20% with a hit somewhere; the sample as a whole holds those more often.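 Values shown are percent growth following 48 h exposure of cells in 96-well plates to a single concentration of compound; below 10 was considered active.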 Values without a mark were called inactive. Active and inactive are the calls of the source.
Assays:
Test in all cases: NCI-60 one-dose screen, 48 h (100 = growth as untreated, 0 = no growth, -100 = all killed)
Conditions in all cases: 10 µM unless noted
[1] = test system: SR leukemia
[2] = test system: RPMI-8226 leukemia
[3] = test system: OVCAR-8 ovarian
[4] = test system: OVCAR-5 ovarian
[5] = test system: SK-OV-3 ovarian
[6] = test system: IGROV1 ovarian
[7] = test system: OVCAR-3 ovarian
[8] = test system: HS 578T breast
[9] = test system: NCI/ADR-RES ovarian
[10] = test system: OVCAR-4 ovarian

Row | SMILES | growth [1] | growth [2] | growth [3] | growth [4] | growth [5] | growth [6] | growth [7] | growth [8] | growth [9] | growth [10]
1 | O=S(=O)(NCCNc1nccc(-c2c(-c3cccc(O)c3)nc3occn23)n1)c1ccc(C(F)(F)F)cc1 | 110% | 105% | 102% | 138% | 95.8% | 73.8% | 113% | 100% | 105% | –
2 | C#CCNC(=O)[C@H](Cc1ccccc1)NC(=O)[C@]12CC[C@@H](C(=C)C)[C@@H]1[C@H]1CC[C@@H]3[C@@]4(C)CCC(=O)C(C)(C)[C@@H]4CC[C@@]3(C)[C@]1(C)CC2 | 42% | 38% | 86.8% | – | 84.7% | 89.1% | 62.9% | 85.1% | 79.8% | –
3 | CC(C)(C)c1cc(C=O)cc(C(C)(C)C)c1O | 101% | 72.7% | 94.1% | – | 110% | 106% | 101% | – | 98.8% | 98.7%
4 | N#Cc1c(NCc2ccccc2I)sc2c1CCCCC2 | 93.8% | 91.9% | 88.8% | – | 97.8% | 71.9% | 104% | 93.3% | 89.7% | 90%
5 | COc1cc(C2C3CC4CCCC[C@H]4N3[C@@]3(C(=O)Nc4cc(Cl)ccc43)C2C(=O)c2nc3ccccc3[nH]2)cc(OC)c1OC (stereo partly drawn) | 38.3% | 23.6% | 70.7% | – | 94.3% | 62.1% | 69.7% | 74% | 66.8% | 56.3%
6 | CCCCCCCCCCCCCCCC[N+]1(C)CCN(SN2CC[N+](C)(CCCCCCCCCCCCCCCC)CC2)CC1 | 26.8% | 26.3% | 67.2% | – | 124% | -18.9% (active) | 59.7% | 88.2% | 96.3% | 74.6%
7 | O=C(CCN1CCCC1)Nc1ccc2c(Nc3ccc(Br)cc3)c3ccccc3nc2c1 | -22.6% (active) | -34.9% (active) | 5.94% (active) | – | 57.5% | -21.1% (active) | -65.1% (active) | 58.6% | 20.3% | -20.2% (active)
8 | CCOC(=O)CCN(CC(C)C)C(=S)Nc1ccccc1 | 97.1% | 115% | 102% | 100% | 130% | 102% | 124% | 117% | 105% | –
9 | Nc1c(C(=O)Nc2cccc3cnccc23)sc2nc3c(cc12)CN(Cc1ccccc1)CC3 | 95.5% | 99.7% | 106% | – | 111% | 99.9% | 108% | 104% | 112% | 105%
10 | Cn1ccnc1C(=O)/C=C/c1ccc(CC(=O)Nc2ccc(Cl)cc2)cc1 | 6.73% (active) | -7.76% (active) | -27.7% (active) | 22.9% | 58.7% | 13% | 4.49% (active) | 8.18% (active) | 10.8% | –
11 | O=C(C[n+]1cccc2ccccc21)c1ccc(O)c(O)c1 | 7.71% (active) | 17.4% | 49.2% | – | 120% | 48.5% | 35.7% | 90.6% | 75.4% | –
12 | COc1cc2c(=O)n(CCCN(C)C)c3c4cc5c(cc4ccc3c2cc1OC)OCO5 | 9.59% (active) | 6.97% (active) | 48.3% | 112% | 102% | 31.9% | 65.5% | 67.1% | 53.5% | –
13 | CC(=O)c1cc2c(N)c(C(=O)Nc3cccc4ccncc34)sc2nc1C | 49.8% | 103% | 108% | – | 93.4% | 101% | 103% | 91.3% | 108% | 110%
14 | COC(=O)C1=C(C(=O)ON)[C@@H]2C=C[C@@]1([C@@H](Cc1ccccc1)Nc1ccccc1)O2 | 8.17% (active) | 21.7% | 92.8% | – | 107% | 85.6% | -79.1% (active) | 109% | 89.8% | 79.9%
15 | C=C(C)[C@@H]1CC[C@]2(C(=O)N3CCN(C)CC3)CC[C@]3(C)[C@H](CC[C@@H]4[C@@]5(C)C/C(=C/c6ccncc6)C(=O)C(C)(C)[C@@H]5CC[C@]43C)[C@@H]12 | 9.44% (active) | 20.7% | 49.1% | – | 88.8% | 74.8% | 53.3% | 61.8% | 57.9% | 53%
16 | C=C(C)[C@@H]1CC[C@]2(C(=O)N3CCN(C)CC3)CC[C@]3(C)[C@H](CC[C@@H]4[C@@]5(C)CC[C@H](OCCC#N)C(C)(C)[C@@H]5CC[C@]43C)[C@@H]12 | 3.86% (active) | 29.7% | 6.81% (active) | – | 109% | 98.2% | 103% | 104% | 45.8% | 48.8%
17 | O=C1c2ccc3c4c(ccc(c24)C(=O)N1CCCNCc1ccccc1)C(=O)N(CCCNCc1ccccc1)C3=O | -47.2% (active) | -36.7% (active) | -50.7% (active) | – | -11.4% (active) | -23.4% (active) | -63.4% (active) | -32.3% (active) | -26.5% (active) | -97.2% (active)
18 | OCc1cnc2ccccc2c1NC1CCCCCC1 | 91.4% | 75% | 84.7% | – | 97.7% | 95.5% | 89.5% | 90.5% | 57.5% | –
19 | O=C(O)c1ccc2c(c1)C(=O)N(Cc1ccccc1)C2=O | 101% | 95.5% | – | 105% | 106% | 106% | 103% | 99.7% | 98% | 114%
20 | COc1ccc2nc(-c3ccc(-c4noc(-c5cc(OC)c(OC)c(OC)c5)n4)cc3)[nH]c2c1 | 18.9% | – | 33.6% | 113% | 116% | 110% | 44.8% | 72.6% | 45.3% | -53.4% (active)
21 | COCCCN1CC(O)=C(c2nc(-c3ccc(C)cc3)cs2)C1=N | 109% | – | 95.2% | 97.6% | 120% | 54.4% | 112% | 102% | 106% | 150%
22 | N/C(=N\C(N)=N\c1nc2ccccc2s1)c1ccnc(Br)c1 | 25% | – | 33.8% | 89.4% | 29.6% | 25.8% | 9.06% (active) | 19.3% | 20.1% | 59.1%
23 | COc1cccc2c1c1nc3cc(C)c(C)cc3nc1n2CCN(C)C | 3.48% (active) | – | 26.4% | 28.7% | 39% | 5.59% (active) | 32.6% | 54.4% | 25.1% | 35%
24 | COc1ccc2[nH]c(O)c(/C=c3/cc4c(c(-c5ccc(F)cc5)n3)=Nc3ccccc3-4)c2c1 | 6.4% (active) | – | 75.5% | 119% | 115% | 96.8% | 94.7% | 78.8% | 52.1% | 81.6%
25 | O=C(CCN1CCCC1)Nc1ccc2c(NCCCCc3ccccc3)c3ccccc3nc2c1 | -29% (active) | – | 1.13% (active) | 7.16% (active) | 53.9% | -18.1% (active) | -82.6% (active) | -9.34% (active) | 80.8% | -74.6% (active)
26 | COc1ccc(C(=O)c2cc(C)c(OC)c(C)c2)c(OC)c1NC(C)=O | 29.3% | – | 16.9% | 37.8% | 11% | 31.5% | 5.93% (active) | 14.4% | 0.837% (active) | 61.6%
27 | CCN1Cc2nc3sc(C)c(C)c3c(=O)n2C=C1C | -9.23% (active) | – | 38.1% | 85.9% | 115% | 30.1% | 46% | 43.2% | 30.9% | 42.3%
28 | CC(=O)O[C@@H]1C2CCC3C(CC[C@@]4(C)C3CC[C@@H]4C(C)N(C)C)[C@@]2(C)CC[C@@H]1NC(=O)C=C(C)C (stereo partly drawn) | -34.5% (active) | – | 44.3% | 83.8% | 65.4% | 37.8% | 0.951% (active) | 16% | 37.6% | -19.5% (active)
